Source: PubChem BioAssay (National Center for Advancing Translational Sciences (NCATS))
Hits are enriched below; roughly 3.8% of the tested compounds scored in any of these assays.
ATXN2 expr inh: inhibitors of ATXN2 expression; HEK-293 ATXN2-luciferase reporter, luminescence, 24 h; AID 1745845; hit rate 0.72% among 360,000; Potency, µM (series often up to 57 µM), without a hit: at the top dose activity change, negative = inhibition, most hits filed as inhibitors; further: on the % scale 0 is the no-effect control and ±100 the full control effect; nearly all actives have a fitted effect of over 55% in size
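ATXN2-luciferase reporter cells (luciferase flanked by upstream and downstream ATXN2 gene portions) were treated 24 h at 37 °C with compounds at up to 57 uM. SteadyGlo luminescence gave expression; GF-AFC fluorescence gave viability.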
A549 viability: A549 cytotoxicity, counter-screen for Nrf2 inhibitors; hit rate 0.16% among 390,000; A549 ARE-Fluc cells, CellTiter-Fluor viability, 18-24 h; AID 504648; Potency, µM (top dose mostly 46 µM), for the others: top-dose activity change, negative = cytotoxicity, actives largely listed as inhibitors; further: on the % scale 0 is the no-effect control and ±100 the full control effect
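A549 ARE-Fluc cells in 5% FBS OPTI-MEM, 5000 cells/well, rested 2 h then exposed to compounds in concentration-response for 18-24 h at 37 °C. Viability by CellTiter-Fluor fluorescence (Ex 405/Em 525) after 30 min; luciferase luminescence (BugLite, 15 min, RT) read afterwards.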
Nrf2 block: blocks Nrf2 signaling. A549 ARE-Fluc reporter, luciferase luminescence, 18-24 h. hit rate 2.1% among 360,000. Potency, µM (titrated, usually from 46 µM), without a hit: at the top dose activity change, negative = inhibition, actives largely listed as inhibitors. AID 504444; further: on the % scale 0 is the no-effect control and ±100 the full control effect; nearly all actives have a fitted effect of over 60% in size
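Quantitative HTS in A549 cells stably bearing an antioxidant response element-firefly luciferase construct. Inhibition of Nrf2-driven transcription was scored by luminescence after 18-24 h of compound exposure at 37 °C.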
TGFb SMAD3 inh: TGF-b pathway inhibition | HepG2 CAGA-GFP TGF-b/SMAD3 reporter, GFP fluorescence, 18 h; TGF-beta stimulated, 500 pg/mL final | hit rate 1.2% among 410,000 | Potency, µM (titrated, usually from 46.1 µM), for inactives: top-dose activity, negative = inhibition, hits mostly inhibitors | AID 588855; further: on the % scale 0 is the no-effect control and ±100 the full control effect; nearly all actives have a fitted effect of over 65% in size
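TGF-beta reporter screen: HEPG2 CAGA-GFP, 1% FBS, 500 pg/mL TGF-beta final, 18 h; per-cell GFP summed per well; curves fitted and categorized by class.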
HepG2 tox: kills HepG2 cells in TGF-b inhibitor counter-screen; HepG2 CAGA-GFP viability, ATP luminescence, 18 h; Potency, µM (top dose mostly 46.1 µM), inactives show top-dose activity change, negative = cytotoxicity, most hits filed as cytotoxic; hit rate 0.76% among 410,000
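HepG2 CAGA-GFP cells (1000/well, DMEM with 1% FBS) received compound, then TGF-beta at 500 pg/mL final, and were incubated 18 hours at 37 degrees C. Viability was read by CellTiter-Glo luminescence. Media-only wells were set as complete cell-killing and DMSO as no toxicity.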
ATXN viability: viability counter-screen for ATXN expression inhibitors. Potency, µM (top dose mostly 56.7 µM), actives largely listed as cytotoxic. hit rate 0.49% among 400,000. AID 651635. S2 cells (HEK-293 line with an ATXN2-luciferase reporter) viability, CellTiter-Fluor protease fluorescence, 24 h; further: nearly all actives have a fitted effect of over 40% in size
* = called active by the depositor; i = inactive; ? = inconclusive; . = no result given; [ ] = another dose, or the depositor's remark. The call rests on the fitted dose curve; in most records, active means well fitted curve in the direction sought with a large enough effect; inconclusive means small, poorly fitted or top-dose-only effect, or another doubt; inactive means no such curve, though single readings can be large; an effect the other way counts as inactive or inconclusive. Potency means the concentration at half of the fitted maximal effect.

SMILES	ATXN2 expr inh	A549 viability	Nrf2 block	TGFb SMAD3 inh	HepG2 tox	ATXN viability
CCOC(=O)C1CCCN(c2c(C(=O)c3ccc(C)cc3)cnc3ccc(OCC)cc23)C1 (stereo unspecified)	.	?	23µM*	-1%	-25%	.
C[C@@H]1CN([C@@H](C)CO)C(=O)CCCn2nncc2CO[C@H]1CN(C)C(=O)Nc1ccc(F)cc1	3%	.	.	35%	43%	i
CCN1CCC(O)(C#Cc2ccccc2)CC1	9%	-5%	20%	11%	1%	i
CC(=O)Nc1ccc(-c2csc(Nc3ccc(Cl)cn3)n2)cc1	-30%	-18%	15µM*	?	-25%	i
Cc1ccc(-n2[nH]c(C)c(C=Nc3ccc4[nH]c(=O)[nH]c4c3)c2=O)cc1C	1%	?	.	-6%	-84%	i
CCNc1oc(-c2cccc3ccccc23)nc1C#N	23%	3%	-18%	-20%	-4%	?
CCOc1ccccc1C(=O)Nc1ccc2nc(N3CCN(c4ncccn4)CC3)cc(C)c2c1	14µM*	?	?	0%	-25%	?
CCCCC(=O)Nc1cccc(-c2nc3ncccc3o2)c1C	7%	-9%	-18%	8%	0%	i
Cc1ccc(NC(=O)N(Cc2nc3ccccc3c(=O)[nH]2)Cc2cccs2)cc1	9%	-3%	-16%	-7%	4%	i
CC1(C)Cc2ccccc2/C(=C/C(=O)N2CCCCCC2)N1	-19%	-27%	26µM*	?	-27%	i
Cc1sc2nc(CN3CCOCC3)[nH]c(=S)c2c1C	-7%	0%	-21%	0%	-12%	?
COc1cccc(C(=O)Nc2nc(-c3nnn(-c4ccccc4C(F)(F)F)c3C)ns2)c1	-25%	-21%	-10%	13µM*	-54%	i
CCOc1ccc(NC(=O)C2CCCN(c3c(CC)c(C)nc4ncnn34)C2)cc1 (stereo unspecified)	-22%	-14%	10µM*	?	-34%	i
COc1cccc(-c2nnc(NC(=O)c3ccc(S(=O)(=O)N4CCOCC4)cc3)o2)c1	?	-23%	12µM*	-23%	-4%	i
COc1cccc(N2C(=O)CSC23C(=O)N(Cc2ccccc2F)c2ccccc23)c1 (stereo unspecified)	-20%	-7%	?	-8%	-17%	i
CCN(CC)CCn1c2c(c(SCC(=O)Nc3ccc4c(c3)OCCO4)nc1=O)CCCC2	7%	1%	-17%	11%	-38%	i
CCOc1ccccc1CNc1ncnc2ccc(-c3c(C)noc3C)cc12	2%	0%	16µM*	-19%	-40%	i
CC(C)Nc1nc(NCCN2CCNC2=O)c2sccc2n1	-7%	.	.	12%	-1%	i
CC1CN(S(=O)(=O)c2cccc(C(=O)N=c3sccn3C)c2)CC(C)O1 (stereo unspecified)	-10%	-18%	12µM*	1%	-7%	i
COc1ccc(CNC(=O)c2csc(Cc3ccc(Cl)cc3)n2)cc1	6%	9%	23µM*	?	-32%	i
O=C(/C=C/NNC(=O)c1ccccc1)c1ccccc1	-5%	-2%	5%	-29%	-17%	i
N#C/C(N=Nc1ccccc1O)=N\Nc1ccccc1O	?	?	?	?	-67%	16µM*
CCOC(=O)c1ccc(N2C(=O)c3n[nH]c(C)c3C2c2ccc(OC)cc2)cc1 (stereo unspecified)	-1%	-17%	?	3%	-26%	i
